In all, about 320,000 compounds went through this assay and about 7,600 (2.4%) were called active. Where a call stands in place of a potency, no number is given. Inconclusive results (about 3%) are left out. Calls come from the whole dose curve; as a rule, active = well fitted activation curve with a large enough effect; inconclusive = small, poorly fitted or top-dose-only effect; inactive = no such curve, though single readings can be large or run the other way. The sample as a whole holds a higher share of actives than the screen did.
assay: qHTS Assay for NPC1 Promoter Activators; settings: Huh7 NPC1 promoter luciferase reporter, 24 h; series mostly up to 9.22 µM; note: nearly all actives have a fitted effect of over 60% in size;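 for activation: reporter is driven by a mutant NPC1 promoter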
Method in brief: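 Stably transfected Huh7 (NPC1 promoter→luciferase), 1500 cells/well in Opti-MEM + 10% FBS, 2 h settle, then compound 24 h at 37 °C. Luminescence after 10 min with Amplite reagent.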
Potency is the fitted concentration of half-maximal effect.

| Compound | Potency |
| --- | --- |
| CC(C)CNC(=S)Nc1ccc(F)cc1 | inactive |
| CCOC(=O)c1ccc(NC(=O)C2CC(=O)N(c3ccc4c(c3)OCCO4)C2)cc1 (centres undefined) | inactive |
| O=C(Nc1ccccc1)Nc1nc2ccccc2s1 | 2.82 µM (active) |
| N#Cc1ccc(C2=CC(=O)C[C@H](c3ccc(Cl)cc3)C2)cc1 | inactive |
| COc1ccc(S(=O)(=O)N2CCOCC2)cc1NC(=O)Cc1c(F)cccc1Cl | inactive |
| CCCc1cc(C(=O)Nc2ccc(C(=O)OC)cc2)cs1 | inactive |
| CCN(CC(=O)Nc1ccc(C)c(S(=O)(=O)N(C)C)c1)Cc1ccccc1 | inactive |
| Cc1nn(-c2ccc([N+](=O)[O-])cc2)c(N)c1-c1ccccc1 | 1.58 µM (active) |
| O=C(COC(=O)c1ncc(Cl)c(Cl)c1Cl)NCc1ccccc1 | inactive |
| O=C(NCc1ccc2c(c1)OCO2)c1ccc(Cl)s1 | inactive |
| COc1ccc2nc(NC3=NCN(CC4CCCO4)CN3)nc(C)c2c1 (centres undefined) | inactive |
| Cc1c(NC(=O)Nc2ccccc2)cccc1[N+](=O)[O-] | inactive |
| CC(=O)Nc1cccc(C(=O)OCC(=O)c2ccc3c(c2)OCO3)c1 | 0.316 µM (active) |
| O=C(CCc1ccccc1Cl)Nc1ccc(S(=O)(=O)Nc2nccs2)cc1 | inactive |
| O=C(CCNS(=O)(=O)c1ccc(Br)cc1)NCC1CCCO1 (centres undefined) | inactive |
| O=S(=O)(Nc1ccc(-n2cnnn2)cc1)c1ccc(Cl)cc1 | inactive |
| COc1cc(OC)cc(C(=O)NNC(=O)CCOc2ccccc2OC)c1 | inactive |
| Cc1cc(C#N)c(SCC(N)=O)nc1-c1ccc(F)cc1 | inactive |
| CC(=O)Nc1ccc(NC(=O)C(NS(=O)(=O)c2ccc3c(c2)OCCO3)C(C)C)cc1 (centres undefined) | inactive |
| CCC(CC)c1nnc(NC(=O)/C=C/c2ccco2)s1 | inactive |
| COc1ccc2nc(SCc3ccccc3)nc(C)c2c1 | 3.16 µM (active) |
| Cc1c(NC(=O)c2cc(-c3ccc(Br)cc3)on2)c(=O)n(-c2ccccc2)n1C | inactive |
| CC(=O)c1cc2c(cc1N)OCO2 | inactive |

| Compound | Potency |
| --- | --- |
| COc1ccc(-c2nc(SCC(=O)N3CCCC3)n[nH]2)cc1 | inactive |
| Cc1cnc(NC(=O)c2ccccn2)s1 | 0.447 µM (active) |
| Cc1ccsc1C(=O)NC1CCCCC1C (centres undefined) | inactive |
| O=C(NCc1cccnc1)c1cn(-c2ccccc2)nc1-c1cccs1 | inactive |
| Cc1ccc(Nc2nnc(SCC(=O)c3cc4ccccc4o3)s2)cc1C | inactive |
| Cc1nc2ccccc2cc1C(=O)N/N=C/c1ccc([N+](=O)[O-])cc1 | inactive |
| Cc1ccc(NC(=O)Nc2ccccc2)c(Br)c1 | 3.55 µM (active) |
| COc1ccccc1C(=O)NCCC(=O)NC1=NCCS1 | inactive |
| O=C(CSc1nnc(COc2ccc(Cl)cc2)n1Cc1ccco1)N1CCNC1=O | inactive |
| Cc1nn(Cc2ccccc2)c(C)c1C(=O)N1CCN(CC(=O)Nc2ccccc2Cl)CC1 | inactive |
| CC(=O)Nc1ccc(NC(=O)CSc2nnc(C3CC3)n2-c2ccccc2)cc1 | inactive |
| O=C(OCC(=O)N1CCc2ccccc21)C1CCCN1S(=O)(=O)c1ccc(Cl)cc1 (centres undefined) | inactive |
| CC1(C(=O)OCC(=O)Nc2ncc(Cl)cc2Cl)CC1(Cl)Cl (centres undefined) | inactive |
| Cc1ccc(NC(=O)CCCNC(=O)c2ccc(Cl)cc2)cc1S(=O)(=O)N1CCOCC1 | inactive |
| COc1cccc(-c2cc(C(=O)N3CCN(c4ccccc4OC)CC3)no2)c1 | inactive |
| CCCC(=O)N=c1sc2cccc(F)c2n1C | inactive |
| CC(C(=O)N(C)CC(=O)Nc1ccccc1C(F)(F)F)N1C(=O)c2ccccc2C1=O (centres undefined) | inactive |
| O=C(OCC(=O)N1CCN(C(=O)c2ccco2)CC1)c1ccc(Cl)c(Cl)c1 | inactive |
| Cc1nn(Cc2ccccc2)c(C)c1CNC(=O)c1ccc(F)c(S(=O)(=O)N2CCOCC2)c1 | inactive |
| CCC(=O)Nc1sc(C(=O)Nc2ccccc2)c(C)c1C(=O)OC | 0.794 µM (active) |
| O=C(c1cc(-c2ccc(F)cc2)on1)N1CCN(c2ccc(F)cc2)CC1 | inactive |
| Cc1ccc(NC(=O)CN(C)C(=O)COC(=O)c2nccnc2N)cc1 | inactive |
| CC(=O)Nc1cccc(C(=O)OCC(=O)NCc2cc(C)c(O)c(C)c2)c1 | inactive |

| Compound | Potency |
| --- | --- |
| O=C(c1ccc(Cl)c(S(=O)(=O)N2CCCCCC2)c1)N1CCN(c2ccc(O)cc2)CC1 | inactive |
| N/C(=N\OC(=O)Cc1ccc([N+](=O)[O-])cc1)c1ccccn1 | inactive |
| O=C(CN1CCN(c2ccccn2)CC1)N1CCc2ccccc21 | inactive |
| Cc1nc(C)c(-c2csc(NCCc3ccccc3)n2)s1 | inactive |
| NS(=O)(=O)c1ccc2nc(NC(=O)C3=COCCO3)sc2c1 | 1.78 µM (active) |
| N#Cc1c(NC(=O)C2CCCO2)sc2c1CCCCC2 (centres undefined) | 3.55 µM (active) |
| Cc1ccc(-c2noc(CC(c3ccccc3)c3ccccc3)n2)cc1 | inactive |
| O=C(CN1CCc2ccccc2C1)Nc1cccc(S(=O)(=O)N2CCOCC2)c1 | inactive |
| Cc1cc(C)cc(NC(=O)C(OC(=O)c2ccc(O)cc2)c2ccccc2)c1 (centres undefined) | inactive |
| Cc1ccc(C(=O)NNC(=O)c2cc3cc4ccccc4nc3s2)cc1 | inactive |
| CC(C)(C)c1ccc(/C=C/C(=O)Nc2ncccn2)cc1 | 3.98 µM (active) |
| COc1ccc(OCCNC(=O)c2cc(C3CC3)nc3c2cnn3C(C)C)cc1 | inactive |
| COc1ccc(C[C@H](C(=O)O)N2C(=O)c3ccc(C(=O)O)cc3C2=O)cc1 | inactive |
| O=C(Nc1ccc(NC(=O)c2ccco2)c(Cl)c1)c1cccc([N+](=O)[O-])c1 | inactive |
| COc1cccc(C(=O)Nc2cc3c(cc2Br)OCCCO3)c1 | 2.82 µM (active) |
| O=C(CSC(=S)N1CCOCC1)c1cc(Br)cc(Br)c1O | inactive |
| CCOc1ccc(NS(=O)(=O)c2ccc(Cl)c(C(=O)N(C)Cc3cccnc3)c2)cc1 | inactive |
| Cc1ccc(S(=O)(=O)N2CCCCC2)cc1NC(=O)c1cccnc1 | inactive |
| CC(=O)c1ccc(NC(=O)CSC(=S)N2CCCC2)cc1 | inactive |
| O=C(NCCc1ccc(F)cc1)c1ccc2nccnc2c1 | 1.78 µM (active) |
| NS(=O)(=O)c1ccccc1NC(=O)c1c(O)c2ccccc2[nH]c1=O | 0.562 µM (active) |
| CCCCn1c(N)c(N(CC(C)C)C(=O)c2cnc(C)cn2)c(=O)[nH]c1=O | inactive |
| Cc1ccccc1Nc1nc(-c2cccnc2)cs1 | 1.78 µM (active) |

From PubChem BioAssay AID485313 (National Center for Advancing Translational Sciences (NCATS), 2010)
